Assay outcomes: PubChem BioAssay, ICCB-Longwood Screening Facility, Harvard Medical School
AID504770 – growth inhibitors of E. coli YBA685 in a screen for V. cholerae RctB (chromosome II replication) inhibitors; E. coli YBA685 rctB-dependent plasmid, OD600 growth, 3 h; active compounds read low; z-score (no concentration beside the values); 0.27% of 130,000 active; in the data active = z-score below about -2, passing the limit was not always enough
Mtb MenB inh – inhibitors of Mycobacterium tuberculosis MenB enzyme; P9WNP5; MenB enzyme assay, absorbance read-out; inhibition, % (no concentration beside the values); 0.43% of 100,000 active; in the data active = inhibition above about 21%, passing the limit was not always enough
Mtb MbtI inh – blocks the Mycobacterium tuberculosis siderophore enzyme MbtI; purified MbtI enzyme, fluorescence intensity read-out; 0.89% of 100,000 active; inhibition, % (no concentration beside the values); AID 493033; in the data active = inhibition mostly above about 56%, no sharp cut-off; inactive = mostly below about 77%
PV pol inh – poliovirus RNA polymerase inhibition | % elongation, % (compound at 16.7 µg/mL) | P03300 | AID 588519 | 0.66% of 150,000 active | poliovirus polymerase elongation, fluorescence polarization; active compounds read low; in the data active = % elongation below about 90%
Target sequence (P03300 1749-2209 limits assumed): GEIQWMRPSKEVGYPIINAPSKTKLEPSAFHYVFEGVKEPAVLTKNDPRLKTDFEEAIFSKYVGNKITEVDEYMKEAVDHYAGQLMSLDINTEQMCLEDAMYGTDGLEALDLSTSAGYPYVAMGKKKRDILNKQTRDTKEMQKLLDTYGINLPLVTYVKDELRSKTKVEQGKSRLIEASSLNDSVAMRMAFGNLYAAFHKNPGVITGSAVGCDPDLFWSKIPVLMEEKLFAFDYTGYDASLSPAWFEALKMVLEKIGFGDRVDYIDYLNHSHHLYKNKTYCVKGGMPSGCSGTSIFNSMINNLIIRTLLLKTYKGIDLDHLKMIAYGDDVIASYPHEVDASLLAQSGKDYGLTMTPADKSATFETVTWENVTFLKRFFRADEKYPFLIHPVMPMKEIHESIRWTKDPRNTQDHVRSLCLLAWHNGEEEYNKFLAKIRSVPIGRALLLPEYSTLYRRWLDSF
A number is an active result; - = inactive; . = no result shown; ! = a repeat was not active. Only some compounds are listed: those with a hit (about 1.4% of all), similar ones and a draw of the others.

SMILES	AID504770	Mtb MenB inh	Mtb MbtI inh	PV pol inh
Cc1c(CCNC(=O)c2cc(S(=O)(=O)N(C)C)c(Cl)cc2Cl)c2ccccc2n1C	-	-	.	89
COCCNC(=S)c1ccc(N(C)C)cc1	-	-	61.6	-
Cn1cnc2c1c(=S)[nH]c(=O)n2Cc1ccccc1	-	-	.	82.0
CC(=O)Oc1ccccc1-n1c(C)nc(=O)c(-c2ccccc2)c1C	-4.55	.	-	-
COc1ccccc1OCCNc1ncnc2sccc12	-	-	-	-
COc1ccc(C(c2ccc3cccnc3c2O)N2CCOCC2)cc1 (stereo not drawn)	-	-	98	-
C=CCNC(=S)N1CCC(C(=O)c2ccc(C)cc2)CC1	-	-	-	-
O=C(CS(=O)(=O)Cc1ccccc1)Nc1ccccn1	-	36	-	-
CCOc1ccc(NC(=O)CCS(=O)(=O)c2ccc3c(c2)OCC(=O)N3)cc1	-	-	-	-
O=C(CSc1ccc2nnc(-c3ccccc3)n2n1)Nc1ccccc1	-	.	.	.
COc1ccccc1OCC(=O)Nc1nc(-c2ccc(S(=O)(=O)N3CCCC3)cc2)cs1	-	-	-	-
O=C(Nc1ccccc1Cl)c1cnsn1	-	-	-	-
O=c1sn(-c2ccccc2C(F)(F)F)c(=O)n1CC1CC1	-	-	98.7	-
COc1ccc(N2C(=O)Cc3ccccc3C2=O)cc1	-	.	.	.
COc1cccc(OC)c1C(=O)N(C(=O)c1c(OC)cccc1OC)c1oc(-c2ccco2)c(-c2ccco2)c1C#N	-	-	-	-
CN1C(=O)C(=C/C=C/c2ccccc2)C(=O)N(C)C1=O	-	-	82	-
C=CCC(O)(CN)CC=C	-	32.2	-	-
CC(C)Nc1nc(NC(N)=O)nc(NC(C)C)n1	-	62	-	-
C=CCn1c(C(C)Oc2ccc(Cl)cc2Cl)n[nH]c1=S (stereo not drawn)	-	-	-	-
C=CCN1C(=O)NC(=O)/C(=C\c2ccc(O)c(O)c2)C1=O	-	-	-	-
CC(OC(=O)Cc1ccc(F)cc1)C(=O)Nc1ccc2c(c1)OCCO2 (stereo not drawn)	-	-	-	-
O=C1/C(=C\c2ccccn2)SC(=S)N1CCc1ccc(Cl)cc1	-	.	.	.
COc1cc(SC)ccc1C(=O)N(C)C1CCN(C)CC1	-	-	-	-3.0
O=C(/C=C/c1ccco1)C1C(=O)c2ccccc2C1=O	-	-	68.8	-
CC(C)Cn1cc(NC(=O)NCc2ccccc2)c2ccccc2c1=O	.	.	.	12
SMILES	AID504770	Mtb MenB inh	Mtb MbtI inh	PV pol inh
Cc1cccc2nc(=S)n(C(=O)c3ccc(F)cc3)n12	-	-	.	74
N#CC(C#N)=Cc1ccc(OC(F)F)cc1	-	-	-	-
CC(=O)c1ccc(NC(=O)CSc2nnc(NC(=O)NC3CCCCC3)s2)cc1	.	.	.	-
COc1ccc(Cl)cc1-n1c(SCc2ccccc2F)nnc1-c1cc2occc2n1C	-	-	-	-
Cc1[nH]c2ccccc2c1C(c1ccccn1)N1CCN(CCO)CC1 (stereo not drawn)	-	.	-	-
CC1CCC[S+](c2cc(O)ccc2O)C1 (stereo not drawn)	-	-	101	-
COC(=O)c1c(NC(=O)CCCOc2cccc(C)c2)sc2c1C(C(=O)OC)CC2 (stereo not drawn)	.	.	.	81.0
[N-]=C=C1C(=O)N(CCc2ccccc2)C(=O)[C@H]([n+]2ccccc2)[C@H]1c1ccc(Cl)cc1	-	-	.	69
COc1cccc(C2C(C#N)=C(N)Oc3c2c(=O)n(C)c(=O)n3C)c1 (stereo not drawn)	-	-	-	-
Cc1c(C(=O)NC2CCCC2)sc2nc(-c3ccccc3)cn12	-	.	.	.
COC(=O)CN1C(=O)Cc2ccccc2C1=O	-	.	.	.
O=C1c2ccccc2C(=O)c2c1ccc(O)c2O	-	-	-	-
O=C1CSCC(=O)N1c1cccnc1	-	-	-	84
Cn1c(COc2ccccc2)n[nH]c1=S	-	-	65!	-
Cc1cc(/C=C2/NC(=O)N(Cc3ccccc3F)C2=O)c(C)n1-c1ccc(S(N)(=O)=O)cc1	-	-	-	-
CCC(=O)Nc1cccc2cccnc12	-	-	-	-
C1CCN(SN2CCCCC2)CC1	-	-	.	78
O=S1(=O)CCC(n2nnnc2-c2ccccc2)C1 (stereo not drawn)	-2.8	.	.	.
COc1ccc(NC(=O)CC2Sc3ncnn3C2=O)cc1 (stereo not drawn)	-	.	100	.
COc1ccc(CCNc2nc(C)nc3c2nnn3Cc2ccccc2)cc1OC	-	38.8	-	-
Cn1/c(=N/N=C2\C(=O)Nc3ccc(F)cc32)sc2ccccc21	-	-	-	-
CCOC(=O)CCSc1n[nH]c(=S)s1	-	-	85	-
Nc1cc(=O)[nH]c(SCC(=O)Nc2ccccc2)n1	-	-	-	-
O=C1C=CC(=O)N1c1ccccc1N1CCCCCC1	-	.	.	.
CC(C)(C)c1cc(-c2ccccc2)c(C#N)c(N)n1	-	-	-	-
SMILES	AID504770	Mtb MenB inh	Mtb MbtI inh	PV pol inh
C=CCNC(=O)c1cc(-c2ccccc2)on1	-	34	-	-
CC1(C)CC(=O)C(C2(O)C(=O)NC(=O)NC2=O)=C(O)C1	-	-	-	56
O=C1NC(=O)N(C2CCCCC2)C(=O)/C1=C/c1ccc(Br)cc1	-	-	-	-
CC1CN(C(C)(C)C)CCC1(O)c1ccccc1 (stereo not drawn)	-	34	-	-
CCC(C)NC(=O)COc1cccc(C)c1C (stereo not drawn)	-	-	-	-
CCN1CCCC1CNC(=O)c1noc2c1COc1ccc(C)cc1-2 (stereo not drawn)	-	-	-	-
O=S1(=O)CCC(NC(=S)SCc2ccccc2)C1 (stereo not drawn)	-3.75	.	.	.
O=C(c1cc(=O)[nH]c2ccccc12)N1CCSC1=NCCc1ccccc1	-	-	-	64
Cc1ccc(-c2csc(NC(=O)c3cccs3)n2)cc1C	-	.	.	.
Cc1nc2ccccc2nc1CSc1nnc(-c2ccccc2)o1	-	.	.	.
CC1CC(C)CN(c2cnn(C34CC5CC(CC(C5)C3C(=O)O)C4)c(=O)c2Cl)C1 (stereo not drawn)	-	-	-	-
CC(=O)Oc1c(Br)cc2oc(=O)sc2c1Br	-	-	91	-
CCn1c(CCNC(=O)c2ccccc2OC)nc2ccccc21	-	-	-	-
CN1C(=O)Cc2ccccc2C1=O	-	-	-	38
CCc1ccc(NC(=O)Nc2nnc(N3CCCCC3)s2)cc1	-	-	-	-
Cc1ccc(C(=O)Sc2nnc3ccccn23)cc1	-	.	-	-
Cc1nnc(C)n1/N=C\c1cccnc1	-	.	-	-
COc1ccc(Cl)cc1NC(=O)c1sc(=S)n(C)c1N	-	-	87.7	72.0
Cc1ccc2c(c1C)NC(=O)CC2c1ccc(O)cc1 (stereo not drawn)	-	.	.	.
